Mm-Cpn inhibitor: Inhibitors of TCP-1 ring complex (TRiC) of Methanococcus maripaludis (MmCpn): qHTS; Potency, µM (titrated, usually from 76.9 µM), without a hit: at the top dose activity, negative = inhibition, usual class: inhibitors; Chaperonin Mm-Cpn (Methanococcus maripaludis); 0.031% of 330,000 active; purified Mm-Cpn ATPase, ADP Transcreener TR-FRET; note: potency is the fitted concentration of half-maximal effect; nearly all actives have a fitted effect of over 80% in size
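Purified archaeal Mm-CPN (25nM final) preincubated 10 min at 37degC with compound, then 10uM ATP for 30 min at 37degC; ADP measured by HTRF Transcreener TR-FRET; buffer 30 mM TRIS pH 7.4, 100mM KCl, 5mM MgCl2, 1mM DTT.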
VDR inhibitor: Inhibitors of the vitamin D receptor (VDR): qHTS | VDR-SRC2-3 peptide fluorescence polarization, 2 h | Potency, µM, inactives show max response, negative = inhibition, usual class: inhibitors | Vitamin D3 receptor (Homo sapiens), P11473 | 0.93% of 400,000 active; note: potency is the fitted concentration of half-maximal effect
Target sequence (P11473 whole entry, looked up): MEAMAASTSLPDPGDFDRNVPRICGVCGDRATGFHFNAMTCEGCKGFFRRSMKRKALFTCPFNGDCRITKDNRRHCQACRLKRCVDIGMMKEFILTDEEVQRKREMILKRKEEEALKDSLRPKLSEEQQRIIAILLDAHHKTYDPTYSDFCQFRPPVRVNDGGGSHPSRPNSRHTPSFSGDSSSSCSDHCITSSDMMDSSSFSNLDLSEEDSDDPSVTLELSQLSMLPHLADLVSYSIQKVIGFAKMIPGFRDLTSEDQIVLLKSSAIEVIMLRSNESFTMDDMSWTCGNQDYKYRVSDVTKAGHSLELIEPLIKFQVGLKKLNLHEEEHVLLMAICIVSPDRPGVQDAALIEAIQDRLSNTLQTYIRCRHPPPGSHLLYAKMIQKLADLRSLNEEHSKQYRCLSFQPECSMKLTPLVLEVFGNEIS
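Two reagent solutions held at 4 deg C in the dark were dispensed, compounds pinned at 23 nl, and the mixture incubated 2 h at room temperature. Read-out: fluorescence polarization of VDR–SRC2-3 peptide binding.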
PLK1 PBD block: qHTS for Inhibitors of PLK1-PDB (polo-like kinase 1 - polo-box domain): Primary Screen; Serine/threonine-protein kinase PLK1 (Homo sapiens), P53350; Plk1 PBD binding of FITC phosphopeptide, fluorescence polarization; Potency, µM, for the others: max response, negative = inhibition, most hits filed as inhibitors; 2.8% of 360,000 active; AID 720504, 2013; note: potency is the fitted concentration of half-maximal effect; series mostly up to about 57 µM; nearly all actives have a fitted effect of over 65% in size
G9a inh: qHTS Assay for Inhibitors of Histone Lysine Methyltransferase G9a | Potency, µM (titrated, usually from 102 µM), for the others: top-dose activity, negative = inhibition, actives largely listed as inhibitors | Histone-lysine N-methyltransferase EHMT2 (Homo sapiens), Q96KQ7 | 8.8% of 350,000 active | G9a H3K9 monomethylation, AlphaScreen, 2 h; note: potency is the fitted concentration of half-maximal effect; nearly all actives have a fitted effect of over 75% in size
Target sequence (Q96KQ7 913-1193 limits assumed): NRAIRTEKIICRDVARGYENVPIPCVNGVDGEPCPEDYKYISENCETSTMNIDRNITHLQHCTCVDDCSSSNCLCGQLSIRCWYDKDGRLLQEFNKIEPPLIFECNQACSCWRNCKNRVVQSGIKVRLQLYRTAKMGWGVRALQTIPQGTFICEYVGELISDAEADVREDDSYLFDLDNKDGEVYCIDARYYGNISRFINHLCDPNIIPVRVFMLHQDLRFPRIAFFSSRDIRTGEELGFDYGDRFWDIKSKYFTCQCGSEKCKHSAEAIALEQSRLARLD
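Compounds were preincubated with 20 nM G9a for 15 min, after which biotinylated H3K9 peptide (500 nM) and SAM (20 uM) started a 2 h room-temperature reaction. Monomethylated product was quantified by antibody-based AlphaScreen chemiluminescence.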
Sfp inh: qHTS Assay for Inhibitors of Bacillus subtilis Sfp phosphopantetheinyl transferase (PPTase); 4'-phosphopantetheinyl transferase ffp (Bacillus subtilis), Q9F4F7; Biochemical Sfp PPTase activity, qHTS; Potency, µM, for the others: largest response in the series, negative = inhibition, most hits filed as inhibitors; 3.5% of 310,000 active;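 note: the enzyme is Sfp with the accession as filed and its product quenches rhodamine fluorescence; potency is the fitted concentration of half-maximal effect; 0% = enzyme reaction without inhibitor and -100% = no enzyme wells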
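Compounds were incubated with enzyme (final 15 nM) for 15 min at room temperature before substrate addition started the reaction. Fluorescence at 525 nm excitation, 598 nm emission was recorded immediately and after 30 minutes.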
CCT modulator: High-Throughput Screening for Modulators of Cytosolic Chaperonin Activity; activity change, % (no concentration beside the values), hits read low; purified chaperonin ATPase assay, HTRF ADP detection, 30 min; 0.3% of 360,000 active; AID 651819, 2012; in the data active = activity change below about -30%
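ATPase activity: ADP formed was measured by HTRF Transcreener (665/615 nm ratio) after 30 min at 37 deg C with 10 uM ATP. Compounds screened at one 76 uM concentration against 40 or 20 nM TRiC in Tris pH 7.4/KCl/MgCl2/DTT buffer.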
An asterisk follows results filed as active; ? = inconclusive; . = not tested or not shown; ! = repeats disagree; [ ] = another dose, or the depositor's remark. A selection: hits, their analogues and other compounds. The true share with any hit is near 10%. Unless noted, calls come from the whole dose curve; as a rule, active = well fitted curve in the direction sought with a large enough effect; inconclusive = small, poorly fitted or top-dose-only effect, or another doubt; inactive = no such curve, though single readings can be large; an effect the other way counts as inactive or inconclusive. Unless noted, % is set by controls: 0 for no effect and ±100 for the full control effect.

SMILES | Mm-Cpn inhibitor | VDR inhibitor | PLK1 PBD block | G9a inh | Sfp inh | CCT modulator
Cc1ccc2c(c1)Sc1c(ccc3ccccc13)N2 | 0.7% | -17.8% | ? | ? | -13.1% | 0.6
CCCc1[nH]nc2c1C(c1ccc(OC)c(CSC3=NCCS3)c1)C(C#N)=C(N)O2 (stereo unspecified) | -0.4% | -20.3% | ? | -33.3%[12.7 µM] | 79.4µM* | -0.6
CC1=NOC(=O)/C1=C\c1ccc(-c2cccc(Cl)c2)o1 | -1.9% | ? | 0.532µM* | 25.1µM* | 20µM* | 1.2
CCCNC(=O)c1cc(OC)c(OC)cc1[N+](=O)[O-] | 2.3% | -4.7% | -1.3% | 2.3% | 22.4% | -2.6
COc1ccccc1C1C(C(=O)c2ccc(C)o2)=C(O)C(=O)N1c1cc(C)on1 (stereo unspecified) | -12.8% | ? | ? | 89.1µM* | -18.5% | -3.5
Cc1cccc(N2C(=O)/C(=C\c3ccc(C(=O)O)cc3)c3ccccc3C2=O)c1 | 0.5% | ? | 6.7µM* | 44.7µM* | 4.8% | 0.9
CCOc1ccc(C2/C(=C(/O)c3ccc(S(=O)(=O)N4CCCCC4)cc3)C(=O)C(=O)N2CCCOC)cc1OC (stereo unspecified) | 1.1% | -9.7% | -1.0% | 79.4µM* | -11.8% | -1.8
O=c1[nH]c2ccccc2c2oc(CCl)nc12 | -0.8% | -16.0% | ? | 35.5µM* | 6.31µM* | -3.5
N#Cc1cccc(NC(=O)C2CCN(c3cnccn3)CC2)c1 | . | 11.5% | . | -5.2%[59 µM] | . | .
CNc1ncncc1-c1ccccc1C | . | 70.8µM* | . | 20.4%[0.501 µM] | 12.3% | .
CCOC(=O)c1ccc(CN(Cc2ccc(F)cc2)S(=O)(=O)c2ccc(F)c(C(=O)Nc3c(C)cccc3C)c2)cc1 | . | -3.2% | . | 5.0%[59 µM] | . | .
COCCn1nnnc1C(c1ccccc1OC)N1CCN(c2ccccc2F)CC1 (stereo unspecified) | -1.2% | 9.6% | -7.0% | ? | 15.0% | 1.5
CCOc1ccc(C2C(C(=O)Nc3ccccc3OC)=C(C)Nc3c(C(=O)Nc4cccc(C)c4)cnn32)cc1 (stereo unspecified) | . | 14.5% | . | -9.9%[59 µM] | . | .
Cc1ccc(C2=NN=C(NC(=O)C(F)(F)F)SC2)cc1 | 0.8% | 50.1µM* | -24.0% | 28.2µM* | ? | -0.4
Cc1ccc(NC(=O)c2oc3ccccc3c2NC(=O)c2ccc(F)c(F)c2)cc1 | . | -10.4% | . | 17.1%[59 µM] | . | .
Cc1ccc(C)c(-n2cc[nH]c2=S)c1 | 1.3% | -17.3% | ? | 2µM* | ? | -2.0
CCn1c(C(=O)N2CCC(C(=O)N3CCN(c4cc(C)ccc4C)CC3)CC2)cc2sccc21 | . | 2.1% | . | ? | . | .
CCn1cc(/C=C(\NC(=O)c2cc(OC)c(OC)c(OC)c2)C(=O)NCCCn2ccnc2)c2ccccc21 | . | 3.9% | . | 10.7%[59 µM] | . | .
O=C(O)c1cccc(NC(=S)N/N=C/c2ccccc2OCc2ccc(Br)cc2)c1 | 2.8% | ? | 23.8µM* | ? | -16.4% | -1.5
Cc1ccc(C(=O)Nc2nc(C)c(C(=O)N(C)C)s2)o1 | 1.5% | -10.8% | -15.5% | -18.3% | 2.4% | -1.5
COc1ccc(CN2CCN(Cc3ccc(Br)cc3)CC2)c(OC)c1OC | -2.4% | -11.1% | -11.4% | 2.24µM* | 79.4µM* | 0.7
Cc1nn(-c2ccc(N3CCCC3)nn2)c(C)c1CCC(=O)NCc1ccc(F)cc1 | . | 8.0% | . | 0.0%[59 µM] | . | .
CC(C)(C(O)c1ccc([N+](=O)[O-])cc1)[N+](=O)[O-] (stereo unspecified) | . | -5.2% | . | . | -9.2% | .
COc1ccc(NC(=O)Cc2csc(NC(=O)Nc3ccccc3OC)n2)c(OC)c1 | 1.0% | -7.5% | -2.6% | 50.1µM* | . | -2.0
CCc1ccccc1NC(=O)CCS(=O)(=O)c1ccc2c(c1)CCCN2C(C)=O | 2.3% | -7.3% | -9.9% | . | -8.2% | -0.4
SMILES | Mm-Cpn inhibitor | VDR inhibitor | PLK1 PBD block | G9a inh | Sfp inh | CCT modulator
CCc1ccc(Nc2n[n+](-c3ccccc3)c(-c3ccc(OCc4ccccc4)cc3)s2)cc1 | ? | 10.7% | ? | ? | -7.1% | -0.5
Cc1ccc(C2=N/C(=C\c3cccs3)C(=O)N2Nc2ccccc2)cc1 | 1.9% | 19.3% | 1.4% | ? | -4.9% | -0.4
O=C(Cn1c2[n+](c3ccc(C(F)(F)F)cc31)CCCCC2)Nc1ccc(Br)cc1 | -0.6% | 6.9% | 0.2% | 35.5µM* | ? | 0.0
COc1cc(-c2nc(Cn3nnc(C(=O)Nc4ccc(C)cc4C)c3C)c(C)o2)cc(OC)c1OC | . | -20.9% | . | -14.9%[59 µM] | . | .
Cc1ccc(C(C)(C)NC(=O)C2CCC(=O)N(CC3CCCCC3)C2)cc1 (stereo unspecified) | -1.0% | -25.4% | 26.7µM* | -3.0% | 7.2% | 0.9
Cc1nc(N2CCCCC2)sc1C(=O)c1ccc(SCCO)c([N+](=O)[O-])c1 | -0.7% | ? | 8.44µM* | 39.8µM* | -25.9% | -1.5
Cc1ccc2nc3c(c(N)c2c1)CCN3C | -2.8% | 19.3% | -10.0% | 8.91µM* | -16.2% | 1.0
COc1ccc(-c2cn3c(n2)sc2cc(C(=O)NCCc4ccccc4)ccc23)cc1 | . | 16.5% | . | -39.2%[59 µM] | . | .
CNc1c(C(=O)O)ccc2c1C(=O)c1ccccc1C2=O | -2.0% | -8.4% | -7.0% | 14.1µM* | 2.0% | -0.3
CCn1c(CNC(=O)Cc2ccc(OC)cc2)nnc1SCC(=O)c1ccc(Br)cc1 | -0.5% | -7.0% | -14.5% | 0.4% | 1.2% | -0.9
Cc1cccc(C)c1NC(=O)Nc1cccs1 | -0.5% | 15.0% | -12.0% | 50.1µM* | 56.2µM* | -1.9
S=c1[nH]nc(-c2ccccn2)n1/N=C/c1ccc(-c2ccccc2Br)o1 | ? | -8.8% | -25.4% | 1.41µM* | -14.9% | -1.7
COCCCNC(=O)CSc1nc2nc(C)c(Cc3ccccc3Cl)c(C)n2n1 | . | -4.7% | . | -10.2%[59 µM] | . | .
CC(C)Oc1cccc(C(=O)NC(=S)Nc2cccc(NC(=O)c3ccccc3Cl)c2)c1 | 1.3% | -8.3% | -7.6% | 5.7%[59 µM] | 3.7% | -0.5
Clc1cccc2c1CCN(Cc1nc(-c3cnccn3)no1)C2 | -1.1% | -15.9% | -3.6% | 39.8µM* | 22.3% | -1.5
Fc1ccc(COc2cccc3cccnc23)cc1 | -3.8% | 5.3% | -6.1% | 26.5% | 21.1% | -0.6

Screening results from PubChem BioAssay.
